Reference: PubChem BioAssay (NCATS)
Records with an inconclusive call do not appear. Activity calls are given as the source filed them. Unless noted, the call rests on the fitted dose curve; in most records, active means well fitted curve in the direction sought with a large enough effect; inconclusive means small, poorly fitted or top-dose-only effect, or another doubt; inactive means no such curve, though single readings can be large; an effect the other way counts as inactive or inconclusive.

Tests used:
[1] = biological target: Lysosomal acid glucosylceramidase (Homo sapiens) (UniProt P04062); assay: Glucocerebrosidase-p2 (AID 348; in the data active means potency below about 10 µM; further: potency means the concentration at half of the fitted maximal effect); conditions: purified GBA, blue fluorogenic substrate, 40 min
Summary of the method: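 Compounds titrated from 0.6 nM upwards against 0.2 nM enzyme in pH 5.9 citric acid/KH2PO4, taurocholate, tween-20; blue fluorogenic substrate 80 uM, 40 min room temperature, stopped and read Ex 365/Em 440 for AC50.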

[2] = AP1 Signaling Pathway (AID 357; active means well fitted curve in either direction with a large enough effect, not every such curve was filed as active;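 further: ME-180 reporter cells stimulated with EGF at its EC50 level; on the % scale 0 is the no-effect control and ±100 the full control effect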); conditions: ME-180 AP-1-bla reporter, EGF-induced, beta-lactamase ratio, 5 h; at 7.69 µM (top of the series) unless noted
Summary of the method: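 Modulation of EGF-driven AP-1 transcription was assessed with a beta-lactamase reporter in ME-180 cells. Compound and EC50 EGF were co-incubated 5 hours at 37 °C before 2.5-hour CCF4 loading at room temperature and dual-emission reading.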

[3] = NFAT Signaling Pathway (AID 444; active means well fitted curve in either direction with a large enough effect, not every such curve was filed as active;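 further: carbachol stimulus at about its EC50 of 1 µM final; on the % scale 0 is the no-effect control and ±100 the full control effect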); conditions: Jurkat NFAT-bla M1, carbachol, beta-lactamase ratio, 5 h; at 7.69 µM (top of the series) unless noted
Summary of the method: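 Jurkat cells carrying an NFAT-driven β-lactamase reporter and co-transfected muscarinic M1 receptor were treated with compound plus carbachol (1 uM final, an EC50 level) for 5 h at 37 °C. CCF4 loading followed for 1 h at RT; 460/530 nm ratio gave %activity.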

[4] = Stat Signaling Pathway (AID 446; active means well fitted curve in either direction with a large enough effect, not every such curve was filed as active;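 further: ME-180 cervical cancer cells given 40 pM IL-6 alongside compound; SIE-controlled beta-lactamase reporter measured as 460/530 nm FRET emission ratio; on the % scale 0 is the no-effect control and ±100 the full control effect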); conditions: ME-180 SIE beta-lactamase reporter, IL-6 stimulated, 5 h; at 7.69 µM (top of the series) unless noted
Summary of the method: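 IL-6/STAT signaling read in ME-180 cells via an SIE beta-lactamase reporter. Stimulus was 40 pM IL-6 (its AC50) for 5 hrs, so both activation and inhibition register.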

[5] = biological target: Glucocorticoid receptor (Homo sapiens) (UniProt P04150); assay: GR-GFP Redistribution (AID 450;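 active means compounds whose dose series gives a full or clear partial fitted curve of increased nuclear translocation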; further: potency means the concentration at half of the fitted maximal effect); conditions: U2OS GR-GFP nuclear translocation, laser cytometry, 2 h
[6] = biological target: Glucocorticoid receptor (Homo sapiens) (UniProt P04150); assay: GR-EFC Redistribution (AID 451; calls by dose curve; further: potency means the concentration at half of the fitted maximal effect); conditions: CHO-K1 GR-EFC translocation, beta-gal luminescence, 2 h
Summary of the method: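 CHO-K1 cells stably expressing nuclear-localized β-gal enzyme acceptor and GR fused C-terminally to the enzyme donor fragment; ligand-driven nuclear translocation restores β-gal by complementation. Compounds titrated up to 46 uM final, 2 h at 37 °C; luminescence read.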

[7] = biological target: Mitogen-activated protein kinase 10 (Mus musculus) (UniProt Q61831); assay: JNK3 AlphaScreen Assay (AID 530; active means well fitted curve in either direction with a large enough effect, not every such curve was filed as active;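 further: kinase came from lysate of stimulated human HepG2 cells; signal reports phosphorylation of biotinylated GST-cJun 1-79 at Ser73 with 10 µM ATP; on the % scale 0 is the no-effect control and ±100 the full control effect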); conditions: JNK3 lysate, c-Jun phosphorylation; series mostly up to 57.1 µM
Summary of the method: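 Inhibitors reduce antibody binding to phosphorylated biotin-cJun, lowering AlphaScreen luminescence. Lysates from HepG2 cells pre-activated by IL-1beta plus TNF-alpha supplied JNK3; compounds were titrated.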

[8] = biological target: 3',5'-cyclic-AMP phosphodiesterase 4B (Homo sapiens) (UniProt Q07343); assay: qHTS Assay for Inhibitors of PDE-IV (AID 607; active means well fitted activation curve with a large enough effect in the main read-out, with a control signal flat, not every such curve was filed as active; further: % of control where 0% means no effect); conditions: HEK293 ACTOne CNG channel cells, membrane potential fluorescence; series mostly up to 22.9 µM
Summary of the method: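 Live HEK293 cells with a modified cyclic nucleotide-gated (CNG) channel report intracellular cAMP via membrane-potential dye fluorescence (ex 535/em 590 nm). Endogenous PDE-IV was targeted. Compounds were tested at up to 22.9 uM final; RO 20-1724 100 uM served as control.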

[9] = qHTS Assay for Lipid Storage Modulators (AID 1519; calls by dose curve; further: potency means the concentration at half of the fitted maximal effect); conditions: Drosophila S3 cells, BODIPY lipid droplet/cell ratio, laser cytometry, cells loaded with oleic acid; for activity change, negative = inhibition: at 57.5 µM (top of the series)
Summary of the method: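 Cells seeded at 5,000 per well were treated with compounds over a concentration series and loaded with oleic acid (400 uM, as added). Lipid droplet fluorescence (488 nm excitation, 500-530 nm channel) was read by laser-scanning cytometry and normalized to 20 uM Triacsin C.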

[10] = biological target: Dual specificity protein kinase CLK4 (Homo sapiens) (UniProt Q9HAZ1); assay: qHTS Assay for Inhibitors of CDC-like Kinase 4 (Kinase-Glo Assay) (AID 1770); conditions: recombinant Clk4, Kinase-Glo ATP depletion luminescence; series mostly up to 66.7 µM; further: nearly all actives have a fitted effect of over 65% in size; further: potency means the concentration at half of the fitted maximal effect
Summary of the method: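 Clk4 25 nM, RS peptide 100 uM, ATP 1 uM, pH 7.5 Tris, 10 mM MgCl2, 2.5 mM DTT; 4.5 h RT; ATP depletion read by Kinase-Glo luminescence.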

[11] = biological target: Dual specificity protein kinase CLK4 (Homo sapiens) (UniProt Q9HAZ1); assay: qHTS Assay for Inhibitors of CDC-like Kinase 4 (ADP-Glo Assay) (AID 1771); conditions: recombinant CLK4, ADP-Glo luminescence; series mostly up to 80 µM; further: nearly all actives have a fitted effect of over 70% in size; further: potency means the concentration at half of the fitted maximal effect
Summary of the method: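 25 nM Clk4 with 100 uM RS repeat peptide and 1 uM ATP (final) in buffer with 2 mM MgCl2, 0.5 mM EGTA, 2.5 mM DTT, 0.01% Triton X-100; 1 h at room temperature; ADP-Glo luminescence for ADP formed.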

[12] = biological target: Dual specificity protein kinase CLK4 (Homo sapiens) (UniProt Q9HAZ1); assay: qHTS Assay for Inhibitors of CDC-like Kinase 4 (ADP-FP Assay) (AID 1795); conditions: Transcreener ADP fluorescence polarization; series mostly up to 50 µM; further: nearly all actives have a fitted effect of over 60% in size; further: potency means the concentration at half of the fitted maximal effect
Summary of the method: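 Kinase activity was followed as ADP output, converted from fluorescence polarization with a calibration curve. Reactions ran one hour at low ATP (1 uM) with RS peptide substrate.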

[13] = biological target: Ubiquitin carboxyl-terminal hydrolase 1 (Homo sapiens) (UniProt O94782); assay: Inhibitors of USP1/UAF1: Pilot qHTS (AID 504865); conditions: purified USP1/UAF1, Ub-rhodamine cleavage fluorescence; series mostly up to 54.9 µM; further: nearly all actives have a fitted effect of over 35% in size; further: potency means the concentration at half of the fitted maximal effect
Summary of the method: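 Enzyme-free wells gave the negative control, while test wells held 1nM USP1/UAF1 preincubated with compound for 15 min at room temperature. Ub-Rho at 150nM final started the reaction, and fluorescence at 480/540 nm was recorded kinetically.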

[14] = Primary qHTS for small molecule stabilizers of the endoplasmic reticulum resident proteome: Secreted ER Calcium Modulated Protein (SERCaMP) assay (AID 1508630); conditions: SH-SY5Y GLuc-SERCaMP (Gaussia luciferase released on ER calcium loss) secretion, thapsigargin, luminescence; series mostly up to 38.4 µM; further: on the % scale 0 is the no-effect control and ±100 the full control effect
Summary of the method: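 GLuc-SERCaMP-expressing SH-SY5Y cells, pretreated 16 h with compound, are challenged with thapsigargin to empty ER calcium stores; after 4 h, coelenterazine is added directly to the medium and luminescence is imaged.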

[15] = biological target: Cytochrome P450 1A2 (Homo sapiens) (UniProt P05177); assay: p450-cyp1a2 (AID 410; calls by dose curve; further: potency means the concentration at half of the fitted maximal effect); conditions: recombinant CYP1A2, luciferin-ME demethylation, luminescence; series mostly up to 57 µM
Summary of the method: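 20nM CYP1A2 with 100uM Luciferin-ME (at Km) in 100mM KPO4; compound preincubated 10 min, NADPH regeneration added, 60 min at room temperature. Luciferin quantified by luminescence after detection reagent; normalized to 57 uM furafylline.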

[16] = biological target: Cytochrome P450 3A4 (Homo sapiens) (UniProt P08684); assay: qHTS Assay for Activators of Cytochrome P450 3A4 (AID 885); conditions: recombinant CYP3A4, Luciferin-PPXE luminescence, 60 min; series mostly up to 57.1 µM; further: nearly all actives have a fitted effect of over 65% in size
Summary of the method: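 Quantitative HTS format: compounds preincubated with 20nM human CYP3A4 and Luciferin-PPXE substrate at KM, reaction started by NADPH regeneration, stopped after 60 min, luciferase luminescence read 20 min later.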

[17] = biological target: Cytochrome P450 3A4 (Homo sapiens) (UniProt P08684); assay: qHTS Assay for Inhibitors and Substrates of Cytochrome P450 3A4 (AID 884); conditions: recombinant CYP3A4, Luciferin-PPXE luminescence; series mostly up to 57.1 µM; further: potency means the concentration at half of the fitted maximal effect; nearly all actives have a fitted effect of over 50% in size
Summary of the method: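 20 nM human CYP3A4 with 25 uM Luciferin-PPXE (at KM) in 200 mM KPO4, preincubated 10 min with compound; NADPH regeneration started a 60 min RT reaction. Luciferin detected by luminescence, normalized to 57 uM ketoconazole as full inhibition.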

[18] = qHTS Assay for Identification of Small Molecule Agonists for Hypoxia Response Element Signaling Pathway (AID 914; active means well fitted activation curve with a large enough effect in the signal ratio, with a control signal flat, not every such curve was filed as active; the % refers to the signal ratio; further: potency means the concentration at half of the fitted maximal effect); conditions: ME-180 HRE-bla reporter, beta-lactamase ratio, CoCl2, 17 h; activation: stronger effect = higher value
Summary of the method: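 ME-180 cells carrying an HRE-driven beta-lactamase reporter were treated with compounds in a titration series plus an EC50 level of CoCl2 for 17 h at 37 degrees Celsius; CCF4 readout as the 460nm/530nm ratio gave AC50 values.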

[19] = measured here: cell count channel max response
[20] = measured here: lipid channel max response

Sequence of Lysosomal acid glucosylceramidase (Homo sapiens) (P04062 whole entry, looked up): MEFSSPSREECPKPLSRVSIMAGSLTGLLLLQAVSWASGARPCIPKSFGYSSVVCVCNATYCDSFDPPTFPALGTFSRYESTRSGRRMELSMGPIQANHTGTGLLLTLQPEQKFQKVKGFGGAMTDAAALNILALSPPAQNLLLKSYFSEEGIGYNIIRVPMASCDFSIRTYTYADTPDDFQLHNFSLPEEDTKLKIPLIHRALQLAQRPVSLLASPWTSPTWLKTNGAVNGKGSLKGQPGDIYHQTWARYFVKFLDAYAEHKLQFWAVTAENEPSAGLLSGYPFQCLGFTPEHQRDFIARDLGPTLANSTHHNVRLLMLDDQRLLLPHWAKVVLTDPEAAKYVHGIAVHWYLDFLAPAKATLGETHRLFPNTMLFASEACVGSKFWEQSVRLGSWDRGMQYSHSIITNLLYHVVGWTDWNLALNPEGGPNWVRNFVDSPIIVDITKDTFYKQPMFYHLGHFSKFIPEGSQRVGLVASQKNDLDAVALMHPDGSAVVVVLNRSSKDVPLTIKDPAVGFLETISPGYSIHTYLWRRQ
Sequence of 3',5'-cyclic-AMP phosphodiesterase 4B (Homo sapiens) (Q07343 whole entry, looked up): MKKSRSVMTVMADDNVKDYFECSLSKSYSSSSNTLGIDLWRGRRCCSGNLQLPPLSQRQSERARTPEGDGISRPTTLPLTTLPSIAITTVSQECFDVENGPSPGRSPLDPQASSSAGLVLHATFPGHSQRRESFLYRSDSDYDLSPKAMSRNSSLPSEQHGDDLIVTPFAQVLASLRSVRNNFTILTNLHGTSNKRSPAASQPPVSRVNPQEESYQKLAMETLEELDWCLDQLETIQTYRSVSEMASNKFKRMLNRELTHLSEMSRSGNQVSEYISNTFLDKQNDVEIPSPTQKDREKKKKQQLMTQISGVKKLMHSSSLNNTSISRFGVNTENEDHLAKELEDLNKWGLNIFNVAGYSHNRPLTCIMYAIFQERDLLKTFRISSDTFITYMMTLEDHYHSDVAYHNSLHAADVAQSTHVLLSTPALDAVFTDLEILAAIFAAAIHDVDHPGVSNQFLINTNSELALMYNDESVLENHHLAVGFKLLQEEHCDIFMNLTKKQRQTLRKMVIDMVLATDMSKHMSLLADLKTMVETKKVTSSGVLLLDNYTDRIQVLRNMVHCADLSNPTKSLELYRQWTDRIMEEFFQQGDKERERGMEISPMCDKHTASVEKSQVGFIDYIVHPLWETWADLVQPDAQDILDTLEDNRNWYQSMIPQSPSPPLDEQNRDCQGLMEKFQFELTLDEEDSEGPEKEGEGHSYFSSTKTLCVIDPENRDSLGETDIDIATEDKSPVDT
Sequence of Cytochrome P450 1A2 (Homo sapiens) (P05177 whole entry, looked up): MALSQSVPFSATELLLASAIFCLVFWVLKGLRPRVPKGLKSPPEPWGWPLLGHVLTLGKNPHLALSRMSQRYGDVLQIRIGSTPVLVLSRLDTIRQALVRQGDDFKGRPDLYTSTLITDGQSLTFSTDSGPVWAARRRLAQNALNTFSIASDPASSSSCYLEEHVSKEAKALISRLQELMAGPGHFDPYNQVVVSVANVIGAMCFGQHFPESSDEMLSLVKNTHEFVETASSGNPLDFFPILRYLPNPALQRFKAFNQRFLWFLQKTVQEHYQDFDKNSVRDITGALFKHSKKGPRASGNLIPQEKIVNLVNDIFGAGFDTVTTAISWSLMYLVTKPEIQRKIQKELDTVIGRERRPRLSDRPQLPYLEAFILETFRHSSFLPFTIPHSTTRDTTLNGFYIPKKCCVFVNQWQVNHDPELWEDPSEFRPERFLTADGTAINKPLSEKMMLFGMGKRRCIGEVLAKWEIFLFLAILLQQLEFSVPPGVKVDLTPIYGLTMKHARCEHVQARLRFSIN
Sequence of Dual specificity protein kinase CLK4 (Homo sapiens) (Q9HAZ1 whole entry, looked up): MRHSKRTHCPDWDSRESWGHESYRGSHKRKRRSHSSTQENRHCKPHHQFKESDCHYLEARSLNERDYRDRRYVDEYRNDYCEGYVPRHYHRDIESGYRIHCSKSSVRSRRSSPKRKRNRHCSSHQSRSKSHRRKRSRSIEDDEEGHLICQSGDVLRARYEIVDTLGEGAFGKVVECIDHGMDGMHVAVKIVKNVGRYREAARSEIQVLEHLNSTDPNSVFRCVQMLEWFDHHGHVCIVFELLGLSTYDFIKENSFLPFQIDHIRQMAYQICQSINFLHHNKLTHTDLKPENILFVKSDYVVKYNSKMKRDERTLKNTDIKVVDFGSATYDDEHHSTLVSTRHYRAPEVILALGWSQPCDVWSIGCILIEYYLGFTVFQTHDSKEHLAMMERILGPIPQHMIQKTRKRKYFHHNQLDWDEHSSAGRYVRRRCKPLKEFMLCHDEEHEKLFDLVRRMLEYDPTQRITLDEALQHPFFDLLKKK
Sequence of Ubiquitin carboxyl-terminal hydrolase 1 (Homo sapiens) (O94782 whole entry, looked up): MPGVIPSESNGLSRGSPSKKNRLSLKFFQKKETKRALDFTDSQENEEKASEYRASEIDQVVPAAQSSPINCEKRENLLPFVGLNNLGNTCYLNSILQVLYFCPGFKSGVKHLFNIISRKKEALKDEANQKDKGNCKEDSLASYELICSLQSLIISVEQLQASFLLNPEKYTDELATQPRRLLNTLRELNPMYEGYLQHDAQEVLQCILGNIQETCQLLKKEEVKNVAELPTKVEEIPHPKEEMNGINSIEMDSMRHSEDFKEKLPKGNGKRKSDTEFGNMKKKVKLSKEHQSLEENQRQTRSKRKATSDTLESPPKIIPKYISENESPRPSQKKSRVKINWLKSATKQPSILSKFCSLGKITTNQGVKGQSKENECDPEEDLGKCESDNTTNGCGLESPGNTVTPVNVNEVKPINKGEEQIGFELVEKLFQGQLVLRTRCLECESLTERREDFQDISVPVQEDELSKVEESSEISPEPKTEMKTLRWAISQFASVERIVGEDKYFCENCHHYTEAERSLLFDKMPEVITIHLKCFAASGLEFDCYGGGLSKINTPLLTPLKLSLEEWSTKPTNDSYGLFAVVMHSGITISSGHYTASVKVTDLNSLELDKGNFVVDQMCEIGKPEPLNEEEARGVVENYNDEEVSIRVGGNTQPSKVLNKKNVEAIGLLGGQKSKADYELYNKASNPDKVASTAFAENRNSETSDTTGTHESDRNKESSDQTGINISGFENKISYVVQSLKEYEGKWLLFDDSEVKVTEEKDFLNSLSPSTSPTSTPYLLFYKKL
Sequence of Glucocorticoid receptor (Homo sapiens) (P04150 whole entry, looked up, the tested form may be a part): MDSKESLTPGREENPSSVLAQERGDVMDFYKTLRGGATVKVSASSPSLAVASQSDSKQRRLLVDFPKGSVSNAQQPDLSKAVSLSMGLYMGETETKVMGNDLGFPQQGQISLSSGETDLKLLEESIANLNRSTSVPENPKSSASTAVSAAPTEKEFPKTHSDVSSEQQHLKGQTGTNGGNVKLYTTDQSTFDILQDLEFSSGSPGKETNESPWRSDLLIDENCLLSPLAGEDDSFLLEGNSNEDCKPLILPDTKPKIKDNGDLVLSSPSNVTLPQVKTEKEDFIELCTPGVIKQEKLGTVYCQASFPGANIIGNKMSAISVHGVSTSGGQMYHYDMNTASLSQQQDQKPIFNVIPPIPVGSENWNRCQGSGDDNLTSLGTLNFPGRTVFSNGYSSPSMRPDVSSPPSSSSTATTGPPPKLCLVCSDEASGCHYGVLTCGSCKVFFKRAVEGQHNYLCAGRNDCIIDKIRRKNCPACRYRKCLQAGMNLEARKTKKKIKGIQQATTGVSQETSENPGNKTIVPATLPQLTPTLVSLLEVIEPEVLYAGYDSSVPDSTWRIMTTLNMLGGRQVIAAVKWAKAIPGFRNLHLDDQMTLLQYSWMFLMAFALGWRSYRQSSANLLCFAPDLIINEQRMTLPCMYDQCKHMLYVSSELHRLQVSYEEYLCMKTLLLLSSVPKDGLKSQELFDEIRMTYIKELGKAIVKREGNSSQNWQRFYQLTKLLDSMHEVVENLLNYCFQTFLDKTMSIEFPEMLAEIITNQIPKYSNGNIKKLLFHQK
Sequence of Cytochrome P450 3A4 (Homo sapiens) (P08684 whole entry, looked up): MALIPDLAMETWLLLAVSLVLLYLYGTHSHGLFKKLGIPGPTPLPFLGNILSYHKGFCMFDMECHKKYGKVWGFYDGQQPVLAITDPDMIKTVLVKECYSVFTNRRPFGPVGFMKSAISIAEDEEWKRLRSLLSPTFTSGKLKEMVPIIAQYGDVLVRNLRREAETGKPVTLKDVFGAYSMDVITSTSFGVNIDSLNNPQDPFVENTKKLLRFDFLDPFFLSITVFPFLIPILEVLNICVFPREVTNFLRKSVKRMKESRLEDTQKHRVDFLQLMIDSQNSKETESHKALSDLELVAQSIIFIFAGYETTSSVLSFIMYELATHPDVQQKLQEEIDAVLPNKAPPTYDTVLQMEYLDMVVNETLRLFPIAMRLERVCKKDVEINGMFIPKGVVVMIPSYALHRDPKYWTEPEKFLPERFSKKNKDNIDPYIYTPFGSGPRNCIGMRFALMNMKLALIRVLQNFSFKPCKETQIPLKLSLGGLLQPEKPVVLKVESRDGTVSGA

c1nc(N2CCNCC2)c2cc(-c3ccoc3)ccc2n1
29.5%: max response [9, 20]
inactive: Potency [1] > 11.4 µM | activity change, negative = inhibition [2] -10.9% | activity change, negative = inhibition [3] 9.12% | activity, negative = inhibition [4] -4.93% | Potency [5] > 46 µM | Potency [6] > 46 µM | outcome [7] | Potency [8] | activity change, negative = inhibition [9] 3.07% | Potency [13] | Potency [14]
active: Potency [10] 1.58 µM | Potency [11] 3.16 µM | Potency [12] 0.708 µM
29.3%: max response [9, 19]

COc1ccc(-c2nc3cnc(Nc4cccc(OC)c4)nc3n(C3CC3)c2=O)cc1
17.2%: max response [9, 19]
inactive: Potency [1] > 11.4 µM | activity change, negative = inhibition [2] -4.98% | activity change, negative = inhibition [3] -8.58% | activity, negative = inhibition [4] 25.2% | Potency [5] > 9.22 µM | Potency [6] > 46 µM | outcome [7] | Potency [8] | activity change, negative = inhibition [9] 0.287% | Potency [10] | Potency [11] | Potency [12] | Potency [13] | Potency [14]
15%: max response [9, 20]

O=c1c(-c2ccc(F)cc2)nc2cnc(Nc3ccccc3)nc2n1C[C@H]1CCCO1
-76%: max response [9, 20]
inactive: Potency [1] > 11.4 µM | activity change, negative = inhibition [2] -19.3% | Potency [5] > 9.22 µM | Potency [6] > 46 µM | outcome [7] | Potency [8] | Potency [16] | Potency [10] | Potency [11] | Potency [12] | Potency [13] | Potency [14]
active: Potency [15] 2 µM | Potency [9] 3.55 µM
-27.1%: max response [9, 19]

O=c1c(-c2ccc(F)cc2)nc2cnc(Oc3ccccc3)nc2n1Cc1cccs1
-29.7%: max response [9, 20]
active: Potency [13] 3.16 µM
inactive: Potency [1] > 11.4 µM | activity change, negative = inhibition [2] -11.6% | activity change, negative = inhibition [3] 2.8% | activity, negative = inhibition [4] 1.3% | Potency [5] > 9.22 µM | Potency [6] > 46 µM | outcome [7] | Potency [8] | activity change, negative = inhibition [9] -20.3% | Potency [10] | Potency [11] | Potency [12] | Potency [14]
-6.12%: max response [9, 19]

Cc1noc(C)c1-c1cncnc1NCCN1CCOCC1
12.2%: max response [9, 19]
14.6%: max response [9, 20]
inactive: Potency [1] > 11.4 µM | activity change, negative = inhibition [2] 4.2% | activity change, negative = inhibition [3] -5.64% | activity, negative = inhibition [4] -2.23% | Potency [5] > 46 µM | Potency [6] > 46 µM | outcome [7] | Potency [8] | Potency [16] | activity change, negative = inhibition [9] 3.95% | Potency [10] | Potency [11] | Potency [12] | Potency [13] | Potency [14]
active: Potency [17] 6.31 µM

FC(F)(F)c1ccccc1-c1cc(NCCN2CCOCC2)ncn1
30.8%: max response [9, 20]
inactive: Potency [1] > 11.4 µM | activity change, negative = inhibition [2] 10.7% | activity, negative = inhibition [4] 14.2% | Potency [5] > 46 µM | Potency [6] > 46 µM | outcome [7] | Potency [8] | activity change, negative = inhibition [9] 5.67% | Potency [10] | Potency [11] | Potency [12] | Potency [13] | Potency [14]
active: Potency [15] 12.6 µM
25.8%: max response [9, 19]

CC(=O)NCCNc1ncnc2ccc(-c3c(C)noc3C)cc12
inactive: Potency [1] > 11.4 µM | activity change, negative = inhibition [2] 12.8% | activity, negative = inhibition [4] -17.9% | Potency [5] > 46 µM | Potency [6] > 46 µM | outcome [7] | Potency [8] | Potency [16] | activity change, negative = inhibition [9] 3.36% | Potency [13] | Potency [14]
29.5%: max response [9, 20]
active: Potency [15] 15.8 µM | Potency [18] 3.16 µM | Potency [10] 7.08 µM | Potency [11] 6.31 µM | Potency [12] 7.08 µM
28.8%: max response [9, 19]

CN(Cc1ccco1)c1ncncc1-c1cccc(C#N)c1
17.8%: max response [9, 20]
14.4%: max response [9, 19]
inactive: Potency [1] > 11.4 µM | activity change, negative = inhibition [2] 21.3% | activity, negative = inhibition [4] 7.25% | Potency [6] > 46 µM | outcome [7] | Potency [8] | Potency [16] | activity change, negative = inhibition [9] 5.47% | Potency [10] | Potency [11] | Potency [12] | Potency [14]
active: Potency [15] 12.6 µM
